Source: PubChem
This is a sample that favours compounds with a hit; in the whole collection about 2.3% have one here.
M1 ag: human M1 muscarinic receptor agonism; CHO-K1 hM1, Fluo-8 calcium fluorescence, agonist mode; 0% DMSO, 100% acetylcholine EC100; activation, % at 3 µM; 360,000 compounds, 0.33% hits;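 active means activation above the run's mean compound activation plus 3 SD, cut at about 16% in these data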;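 further: peak over basal fluorescence ratio within a 140 s kinetic read after compound addition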
Target sequence (P11229 whole entry, looked up): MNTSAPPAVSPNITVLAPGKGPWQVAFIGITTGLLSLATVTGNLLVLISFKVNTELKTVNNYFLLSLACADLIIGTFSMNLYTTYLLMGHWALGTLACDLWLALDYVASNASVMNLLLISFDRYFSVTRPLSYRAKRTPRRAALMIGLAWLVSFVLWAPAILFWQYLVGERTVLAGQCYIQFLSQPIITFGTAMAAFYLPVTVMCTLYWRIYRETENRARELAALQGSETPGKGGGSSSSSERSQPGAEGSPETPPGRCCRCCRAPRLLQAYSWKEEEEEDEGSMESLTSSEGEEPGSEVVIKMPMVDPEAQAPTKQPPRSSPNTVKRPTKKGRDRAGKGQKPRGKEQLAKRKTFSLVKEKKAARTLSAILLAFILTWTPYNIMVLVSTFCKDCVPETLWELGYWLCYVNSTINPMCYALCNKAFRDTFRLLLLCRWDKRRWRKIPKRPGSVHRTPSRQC
CHO-K1 Ca ag: counter-screen for M1 agonists: effect in parental CHO-K1 cells. Fluo-8 calcium fluorescence; scaled to maximal ATP response, vehicle zero. activation, % at 3 µM. 360,000 compounds, 0.48% hits; in the data active means activation above about 15%;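 further: untransfected CHO-K1 host cells lacking M1 receptor as counterscreen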
M1 PAM: positive allosteric modulators of human M1 muscarinic receptor; CHO-K1 hM1, Fluo-8 calcium fluorescence, ACh EC20; 0% = ACh EC20, 100% = maximal ACh; activation, % at 3 µM; 360,000 compounds, 0.088% hits; AID 588819; in the data active means activation above about 19%, passing the limit was not always enough
CHO-K1 Ca antag: nonselective inhibitor or artifact in parental CHO-K1 cells; ATP-induced calcium, Fluo-8 fluorescence; inhibition, % at 3 µM; 360,000 compounds, 0.6% hits;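 active means inhibition above a per-plate cutoff, the plate's mean sample inhibition plus 3 SD, cut at about 24% in these data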;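 further: 0% = DMSO plus EC80 ATP and 100% = DMSO alone without ATP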
CHO-K1 Ca PAM: nonselective activator or artifact in parental CHO-K1 calcium assay; ATP EC20, Fluo-8 calcium fluorescence; 0% at ATP EC20, 100% at ATP max; activation, % at 3 µM; 360,000 compounds, 0.02% hits; AID 602247;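 active means activation above the run cutoff, the mean activation of all test compounds plus 3 SD, cut at about 40% in these data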;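 further: peak over basal fluorescence ratio in a 140 s read after ATP addition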
M1 antag: blocks human M1 muscarinic receptor; P11229; CHO-K1 hM1, Fluo-8 calcium fluorescence, ACh EC80 antagonist; inhibition, % at 3 µM; 360,000 compounds, 1.3% hits; AID 588852;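 active means percent inhibition above its own plate's cutoff, namely the mean of that plate's compound wells plus 3 SD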;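 further: peak over basal fluorescence ratio during 140 s after agonist addition; 0% = ACh EC80 plus DMSO and 100% = DMSO alone without agonist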
Starred values were filed as active, the others as inactive.

SMILES	M1 ag	CHO-K1 Ca ag	M1 PAM	CHO-K1 Ca antag	CHO-K1 Ca PAM	M1 antag
CN1CCN(c2ccc(NC(=S)NC(=O)c3cccc4c(Br)cccc34)cc2)CC1	-5	2	-12	-17	20	20
CN1CCN(CC(=O)N2c3ccccc3Sc3ccccc32)CC1	-10	2	-31	-6	10	100*
CC(C)(C)C(O)(CC#CCN1CCCC1)c1ccccc1 (centres undefined)	-5	0	-23	-6	-11	98*
O=[N+]([O-])c1ccccc1NCCOc1ccccc1	-6	0	2	-1	-4	-4
CCN(CC)CCNC(=O)c1ccc(NC(=O)c2cccc(S(=O)(=O)N3CCCCCC3)c2)cc1	-8	0	-30	-9	10	101*
Nc1ccc(S(=O)(=O)N2CCCC2)cc1	-5	1	2	-3	14	-6
Clc1ncnc2c1oc1ccccc12	-3	1	5	-19	21	-9
CSc1cccc(CN2CCC(Oc3cccc(C(=O)N4CCCC4)c3)CC2)c1	-7	2	-5	-9	17	-3
CCOc1ccc(S(=O)(=O)N2CCC(C(=O)NCc3cccnc3)CC2)cc1C	-5	-1	19	-20	22	-21
COCc1cc(C)nc(SCC(=O)Nc2ccc(N3CCOCC3)cc2)c1C#N	-3	0	-3	11	-9	8
CCCCNC(=O)C1(C)CCCCN1C(=O)c1ccno1 (centres undefined)	-3	0	6	-6	-9	-18
Cc1ccc(-c2nnc(NC(=O)c3ccco3)s2)cc1	-1	2	5	-2	0	-5
Cc1cccnc1CN1CCN(Cc2nc(C(c3ccccc3)c3ccccc3)no2)CC1	-8	1	-26	-2	5	71*
CCc1ccc(NC(=O)C(C)OC(=O)/C=C/c2ccc(O)c(OC)c2)cc1 (centres undefined)	34*	25*	-7	-8	-12	-4
CCOC(=O)Cc1csc(NC(=O)c2sc3nc4c(C)cc(C)cc4cc3c2N)n1	-1	2	-20	-11	11	32*
CCN(C(=O)CSc1nc2cc(C(=O)OC)ccc2c(=O)n1Cc1ccco1)c1cccc(C)c1	0	-1	11	26*	-5	1
Cc1cc2c3c([nH]c2cc1S(=O)(=O)NCc1ccc(CN2CCCCCC2)o1)CC(C)(C)CC3=O	-14	0	-36	-13	18	52*
N#Cc1ccc(OCC(=O)N2CCCC2=O)cc1	-2	0	0	1	-3	10
COc1ccc(C(=O)CN2C(=O)NC3(CCCCCC3)C2=O)c(OC)c1	-4	0	2	1	-22	7
CN(C(=S)Nc1ccc(Oc2ccccc2)cc1)C1CCCCC1	-9	4	-26	13	7	39*
COc1cc(C(=O)NCC(=O)N/N=C(/C)c2ccc3c(c2)CCCC3)cc(OC)c1OC	-7	0	3	27*	-12	7
CCOC(=O)C1CCN(CCC(=O)Nc2cc(C)ccc2C)CC1	-3	16*	-2	-4	8	2
O=C(NCC1CCCO1)c1ccc(NS(=O)(=O)c2ccccc2)cc1 (centres undefined)	-1	0	12	2	-5	-5
C[C@H]1CN=C(N(C)C)N1CC1CCC(C(C)(C)C)CC1 (some centres undefined)	-10	2	-32	-17	16	51*
CCN(CC)CC#CCC(O)(c1ccccc1)c1ccc(Br)cc1 (centres undefined)	-4	4	-23	-10	16	92*
CCC(=O)Nc1nnc(Cc2ccccc2)s1	-6	2	3	-4	14	0
COc1ccccc1-c1ccc(/C=C2\C=CC(=O)O2)o1	27*	28*	-13	17	-4	20
COc1ccc(OC)c(S(=O)(=O)N2CCN(C34CC5CC(CC(C5)C3)C4)CC2)c1	-6	1	-20	-2	2	48*
